# Assay outcomes as filed in PubChem BioAssay.
# Most compounds without a hit are left out; they make up all but 10% or so of the library.
# Six1-Eya2 inh = blocks human Six1 binding to Eya2. Q15475+O00167. AlphaScreen GST-Six1/His-Eya2 binding, biochemical; active compounds read low. activity change, % (concentration not given with the values). hit rate 0.56% among 360,000. AID 651725; in the data active means activity change below about -65%; inconclusive means mostly about -30% to -63%; further: on the % scale 0 is the no-effect control and ±100 the full control effect
#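 AlphaScreen with GST-Six1 and His-Eya2 (5X mix: 250 nM and 500 nM), glutathione donor and nickel acceptor beads; buffer 50 mM Tris pH 8.0, 300 mM NaCl, 1 mM TCEP; 1 h at 37 C in the dark.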
# JMJD2A Tudor = inhibitors of human JMJD2A Tudor domain; AlphaScreen JMJD2A-Tudor / H3K4me3 peptide binding; hit rate 4.4% among 390,000; Potency, µM (titrated, usually from 114 µM), for inactives: top-dose activity change, negative = inhibition, usual class: inhibitors; further: potency means the concentration at half of the fitted maximal effect; on the % scale 0 is the no-effect control and ±100 the full control effect; nearly all actives have a fitted effect of over 50% in size
# G9a block = blocks human histone lysine methyltransferase G9a; G9a H3K9 monomethylation, AlphaScreen, 2 h; Potency, µM (titrated, usually from 102 µM), without a hit: at the highest dose activity, negative = inhibition, hits mostly inhibitors; hit rate 8.8% among 350,000; AID 504332; further: potency means the concentration at half of the fitted maximal effect; on the % scale 0 is the no-effect control and ±100 the full control effect; nearly all actives have a fitted effect of over 75% in size
#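 Step 1: enzyme (final 20 nM) with compound, 15 min RT. Step 2: substrate peptide 500 nM and SAM 20 uM, 2 h RT. Step 3: anti-H3K9me1 antibody and AlphaScreen beads, 10 min, then plate read.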
# HP1b chromo inh = inhibitors of HP1-beta chromodomain binding to methylated histone tails. hit rate 0.56% among 390,000. AID 540317. AlphaScreen HP1-beta / biotin-H3K9me3 peptide binding. Potency, µM (highest dose often 114 µM), for the others: at the top dose activity change, negative = inhibition, actives largely listed as inhibitors; further: potency means the concentration at half of the fitted maximal effect; nearly all actives have a fitted effect of over 70% in size
#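 Compound inhibition of the preformed complex between 50 nM HP1-beta and 50 nM biotinylated H3K9me3 peptide was read by AlphaScreen. Buffer was PBS pH 7.4 with 0.01% Tween-20. Incubations ran 30 min at room temperature, with 10 ug/mL donor/acceptor beads.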
# CtBP-E1A inh = inhibitors of CtBP/E1A interaction; activity change, % (concentration not given with the values); AID 651724; AlphaScreen GST-E1A/His-CtBP binding, 1536-well; active compounds read low; hit rate 0.49% among 340,000; in the data active means activity change below about -65%; inconclusive means mostly about -30% to -63%; further: on the % scale 0 is the no-effect control and ±100 the full control effect
#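 In 5 uL wells, 23 nL compound meets equimolar GST-E1A and His-CtBP (5X stock 125 nM each) for 2 h, 37 °C. Beads (5X, 50 ug/mL) then 1 h, 37 °C, dark.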
# BAZ2B block = inhibitors of human BAZ2B bromodomain; Potency, µM (series often up to 114 µM), for inactives: top-dose activity change, negative = inhibition, actives largely listed as inhibitors; Q9UIF8; hit rate 4.4% among 360,000; AlphaScreen BAZ2B-H3K14Ac peptide displacement; further: potency means the concentration at half of the fitted maximal effect; on the % scale 0 is the no-effect control and ±100 the full control effect; nearly all actives have a fitted effect of over 60% in size
#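 In this displacement format the biotinylated H3(5-23) peptide acetylated at Lys14 serves as ligand at 50 nM, with BAZ2B at 50 nM in PBS pH 7.4 containing 0.01% Tween-20. Donor and acceptor beads are 10 ug/mL final.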
# * = called active by the depositor; ? = inconclusive; nt = no result given; ! = not confirmed by another sample; [ ] = another dose, or the depositor's remark. Unless noted, the call rests on the fitted dose curve; in most records, active means well fitted inhibition curve with a large enough effect; inconclusive means small, poorly fitted or top-dose-only effect; inactive means no such curve, though single readings can be large or run the other way.
SMILES,Six1-Eya2 inh,JMJD2A Tudor,G9a block,HP1b chromo inh,CtBP-E1A inh,BAZ2B block
Cc1ccc(CNC(=O)CCCn2c(=O)[nH]c3ccc(Br)cc3c2=O)cc1,nt,-12%,-20%[59 µM],32%,nt,3%
CCOc1cc(/C=C2/NC(=O)N(CC(=O)Nc3cccc(C)c3)C2=O)ccc1OCC(N)=O,14,56µM*,-17%,-26%,-10,-17%
CCc1noc2nc(C)n(CC(=O)O)c(=O)c12,nt,-8%,-3%[59 µM],38%,nt,-6%
N#C/C(=C\N1CCN(Cc2ccc3c(c2)OCO3)CC1)c1nc2ccccc2s1,?,?,40µM*,-9%,-22,-5%
COC(=O)c1ccc(C(=O)OC)c(-n2c(=O)c3ccccc3c3ccccc3c2=O)c1,9,-26%,28µM*,39%,6,?
CN=Cc1sc2ccccc2c1O,0,-23%,50µM*,14%,3,-37%
CCN1CCN(C(=O)C(=O)c2cn(CC(=O)N3CCCCCC3)c3ccccc23)CC1,-3,-18%,50µM*,3%,-1,-14%
CCCS(=O)(=O)c1nc(S(=O)(=O)c2ccc(C)cc2)c(N2CCCC2)s1,4,-6%,8%[12.7 µM],18%,7,-7%
COc1cc(/C=C2\NC(=S)N(C)C2=O)ccc1O,-3,-17%,?,20%,-3,?
CN1CCN(C(=O)CCCN2C(=O)/C(=C/c3cccc(Br)c3)SC2=S)CC1,-13,35µM*,40µM*,40µM*,-4,45µM*
NOCC(=O)O,2,22µM*,6µM*!,16%,3,?
COC(=O)c1cc2oc(C)cc2n1Cc1ccc(C)cc1,nt,-23%,14µM*,22%,nt,-37%
CCOc1ccc(NC(=O)CSc2nnc3scc(-c4ccccc4)n23)cc1,nt,-5%,-28%[59 µM],19%,nt,3%
CCN1CCc2c(sc(NC(=S)NC(=O)c3ccco3)c2C(N)=O)C1,-9,?,20µM*,?,-6,-34%
CCCCn1c(=NC(=O)c2cccnc2)c(C(=O)OCC)cc2c(=O)n3ccccc3nc21,0,-16%[57.1 µM],0%[12.7 µM],-12%,13,1%
CCCCn1cc(S(=O)(=O)c2ccc(Cl)cc2)c(=O)c2cc(F)c(N3CCCC(C)C3)cc21 (configuration not stated),nt,-7%,-2%[59 µM],55%,nt,6%
Cn1c(=O)c2[nH]c(CN3CCN(Cc4ccccc4)CC3)nc2n(C)c1=O,-4,8.9µM*,?,9%,-6,-5%
Cc1ccc(NC(=O)CSCC(=O)N(C)CC(=O)Nc2cccc(F)c2)cc1,-1,-6%,45µM*,20%,-1,2%
COc1ccc(O)c(/C=N/NC(=O)CN2CCS(=O)(=O)CC2)c1,?,-27%,41%,56%,-71*,-11%
Nn1c(SCC(=O)NCCCc2ccccc2)nnc1-c1cccnc1,-2,5%,50µM*,45%,3,-2%
O=C(CCS(=O)(=O)c1ccc(Br)cc1)Nc1cc(F)ccc1F,-3,-19%[57.1 µM],50µM*,32µM*,4,45µM*
Cc1cc(=S)[nH]c2ccccc12,-5,-30%,2.8µM*,17%,-1,-25%
COc1ccc(NC(=O)c2cccs2)cc1OC,-2,-5%,-1%[59 µM],21%,-2,2%
COc1cc(C(C[N+](=O)[O-])c2c(N)n(C)c(=O)n(C)c2=O)ccc1O (configuration not stated),4,-9%,50µM*,-4%,4,-27%
CC(=O)Nc1ccc(NC(=O)c2c(-c3ccccc3Cl)noc2C)cc1,-4,-11%,15%,26%,2,5%
O=C(Cc1ccc(NC(=O)N2CCCCc3ccccc32)cc1)NCc1ccccc1Br,nt,-14%,-2%[59 µM],23%,nt,-18%
